S1P4 antag – S1P4 receptor antagonists, primary screen, cell-based. Sphingosine 1-phosphate receptor 4 (Homo sapiens), O95977. S1P4-expressing cells, antagonist mode, reporter read-out. inhibition, % at 4.98 µM. 220,000 compounds, 0.26% hits. AID 1510, 2009; in the data active = inhibition above about 29%;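 note: 0% = wells stimulated with agonist and 100% = vehicle wells without agonist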
GALR2 antag – GALR2 antagonists in receptor-expressing cells, primary screen; Galanin receptor type 2 (Homo sapiens), O43603; antagonist mode; inhibition, % at 4 µM; 140,000 compounds, 0.39% hits; in the data active = inhibition above about 27%;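 note: cells stimulated with galanin 1-16 at roughly its EC80; 0% = agonist challenge control and 100% = basal control without agonist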
S1P3 antagonist – S1P3 receptor antagonists, primary screen, cell-based | Sphingosine 1-phosphate receptor 3 (Homo sapiens), Q99500 | CHO S1P3 NFAT-BLA reporter, FRET fluorescence, antagonist mode | inhibition, % at 4.98 µM | 170,000 compounds, 0.27% hits | AID 485, 2006;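 active = inhibition above the plate cutoff, the mean inhibition of test wells on that plate plus 3 SD, cut at about 28% in these data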;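 note: cells challenged with S1P at its EC80 of 0.8 µM; blue over green emission ratio from cleaved BLA substrate after 4 h stimulation; 0% = S1P-stimulated wells and 100% = unstimulated DMSO-only wells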
Target sequence (Q99500 whole entry, looked up): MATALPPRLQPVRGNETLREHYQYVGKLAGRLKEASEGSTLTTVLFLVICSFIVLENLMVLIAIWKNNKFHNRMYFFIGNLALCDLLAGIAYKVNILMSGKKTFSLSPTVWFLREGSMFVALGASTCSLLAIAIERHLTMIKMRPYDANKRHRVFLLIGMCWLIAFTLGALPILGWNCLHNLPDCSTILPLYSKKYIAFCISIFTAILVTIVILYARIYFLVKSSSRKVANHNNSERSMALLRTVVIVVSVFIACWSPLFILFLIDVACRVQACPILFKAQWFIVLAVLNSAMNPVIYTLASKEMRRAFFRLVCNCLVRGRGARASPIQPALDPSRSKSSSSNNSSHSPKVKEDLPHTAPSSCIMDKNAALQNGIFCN
S1P4 ag – S1P4 receptor agonists, primary screen, cell-based; Sphingosine 1-phosphate receptor 4 (Homo sapiens), O95977; S1P4-expressing cell line, agonist reporter assay; activation, % at 4.98 µM; 220,000 compounds, 0.35% hits; in the data active = activation above about 11%;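 note: 0% = DMSO vehicle and 100% = reference agonist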
GALR2 agonist – GALR2 receptor agonists, primary screen, cell-based | 140,000 compounds, 0.48% hits | activation, % (test concentration not listed) | Galanin receptor type 2 (Homo sapiens), O43603 | GALR2-expressing cells, agonist activation read-out; in the data active = activation above about 5%, passing the limit was not always enough;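 note: 0% = vehicle buffer wells and 100% = reference agonist at full effect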
S1P4 antag cf – S1P4 receptor antagonists, human, confirmation, cell-based; shares compounds with S1P4 antag; S1P4-expressing cell line, antagonist mode, reporter read-out; inhibition, % at 4.98 µM; 520 compounds, 71% hits; AID 1524, 2009; in the data active = inhibition above about 30%
S1P1 antagonist – S1P1 receptor antagonists, human, counter-screen for S1P4 antagonist project, cell-based. shares compounds with S1P4 antag. cell-based S1P1 antagonist counterscreen, inhibition. inhibition, % at 4.98 µM. 520 compounds, 37% hits. AID 1564, 2009; in the data active = inhibition above about 40%;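 note: receptor stimulated with S1P near its EC80; 0% = agonist stimulated wells and 100% = vehicle only wells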
Active calls of the source: *; x = no result shown. Rows were chosen to be rich in hits. Some 1.3% of all compounds tested hit in one or more screens of this group.

SMILES	S1P4 antag	GALR2 antag	S1P3 antagonist	S1P4 ag	GALR2 agonist	S1P4 antag cf	S1P1 antagonist
CSc1ncc(/C=C2/C(=O)NC(=O)N(c3ccc(C(C)C)cc3)C2=O)cn1	-27	-2	4	-1	5.1*	x	x
CC1Oc2cc3c(-c4c(O)cc(O)c5c(O)c6c(cc45)OC(C)C(C)C6=O)c(O)cc(O)c3c(O)c2C(=O)C1C (stereo unspecified)	-5	x	43*	-2	x	x	x
CNc1cc(Cl)c2nonc2c1[N+](=O)[O-]	74*	x	-16	-5	x	114*	21
Cc1nn(Cc2ccccc2)c(Cl)c1C(=O)Nc1ccc(OC(F)(F)F)cc1	-11	2	-13	-1	-1	x	x
O=C1C(=O)c2ccccc2-c2ccccc21	99*	17	x	-3	0	116*	143*
COc1ccc(CCNCc2ccc(C)s2)cc1OC	3	x	-14	0	x	x	x
Cc1nc2ccccc2c(=O)n1-c1ccccc1[N+](=O)[O-]	-13	x	-19	-1	x	x	x
COc1ccc(-c2nc3ccccc3c(=O)n2-c2ccc(OC)cc2)cc1	-3	x	-15	0	x	x	x
O=C1C(=O)c2cccc3cccc1c23	-5	7	-22	1	0	x	x
C=C1[C@@H](C)[C@H]2[C@H](Cc3ccccc3)NC(=O)[C@]23OC(=O)/C=C/[C@H](O)CCC[C@@H](C)C/C=C/[C@H]3[C@@H]1O	44*	x	20	0	x	51*	43*
Cc1c(C(=O)Nc2ccccc2)cc(-c2ccccc2)n1CCCN1CCOCC1	34*	x	-12	0	x	3	-8
CC(C)c1ccc(N2C(=O)NC(=O)/C(=C/c3cnc(-c4ccccc4)nc3)C2=O)cc1	-2	-8	-15	0	1	x	x
CC(C)CNC(=O)c1c(N)n(Cc2ccc3c(c2)OCO3)c2nc3ccccc3nc12	-14	-37	x	3	40*	x	x
COc1cc2c(cc1/C=C/[N+](=O)[O-])OCO2	41*	x	-3	-1	x	87*	23

From PubChem
